The whole screen tested about 3,200 compounds, of which about 300 (9.4%) showed activity. The sample holds actives, similar compounds and a random draw of the others, so the mix is not that of the screen. Unmarked numbers belong to inactive results.

The subject of this assay is A673/TR/shEF. The assay can be described thus: cell viability (LOESS-normalised, relative to median of negative controls) (log2 ratio); higher = more viable cells (less compound effect), active = hit call of the paper (over 3 MAD below the median). The note with it: treatment time: 72 h. A digest of the protocol: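 For three days, A673/TR/shEF Ewing sarcoma cells in 384-well plates (1,500 per well) were treated with library compounds at two or more concentrations or with DMSO controls, after doxycycline had been added or withheld 24 h beforehand to induce EWS-FLI1 shRNA knockdown. Viability was read by CellTiter-Glo luminescence on an Envision reader. The data were LOESS-corrected per plate, divided by the median of negative controls and log2-transformed.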

Setting [1] is: 0.103 µM, library screen: screen3, EWS-FLI1 expression: high (no doxycycline).
[2] abbreviates: 0.103 µM, library screen: screen3, EWS-FLI1 expression: low (doxycycline-induced shRNA knockdown).
Setting [3] is: 0.308 µM, library screen: screen3, EWS-FLI1 expression: high (no doxycycline).
Setting [4] is: 0.308 µM, library screen: screen3, EWS-FLI1 expression: low (doxycycline-induced shRNA knockdown).
The mark [5] stands for this setting: 0.926 µM, library screen: screen3, EWS-FLI1 expression: high (no doxycycline).
[6] abbreviates: 0.926 µM, library screen: screen3, EWS-FLI1 expression: low (doxycycline-induced shRNA knockdown).
The mark [7] stands for this setting: 2.8 µM, library screen: screen3, EWS-FLI1 expression: high (no doxycycline).
Where [8] appears, read: 2.8 µM, library screen: screen3, EWS-FLI1 expression: low (doxycycline-induced shRNA knockdown).
[9] abbreviates: 8.3 µM, library screen: screen3, EWS-FLI1 expression: high (no doxycycline).
[10] abbreviates: 8.3 µM, library screen: screen3, EWS-FLI1 expression: low (doxycycline-induced shRNA knockdown).
The mark [11] stands for this setting: 25 µM, library screen: screen3, EWS-FLI1 expression: high (no doxycycline).
The mark [12] stands for this setting: 25 µM, library screen: screen3, EWS-FLI1 expression: low (doxycycline-induced shRNA knockdown).
Where [13] appears, read: 0.25 µM, library screen: screen1, EWS-FLI1 expression: high (no doxycycline).
The mark [14] stands for this setting: 0.25 µM, library screen: screen1, EWS-FLI1 expression: low (doxycycline-induced shRNA knockdown).
[15] abbreviates: 2.5 µM, library screen: screen1, EWS-FLI1 expression: high (no doxycycline).
[16] abbreviates: 2.5 µM, library screen: screen1, EWS-FLI1 expression: low (doxycycline-induced shRNA knockdown).

`CCCCCCOC(=O)/N=C(/N)c1ccc(NCc2nc3cc(C(=O)N(CCC(=O)OCC)c4ccccn4)ccc3n2C)cc1`: the “cell viability (log2)” value is -0.0699 under setting [1]; -0.0234 under setting [2]; -0.0119 under setting [3]; -0.019 under setting [4]; 0.046 under setting [5]; -0.0404 under setting [6]. For the same compound, the “cell viability (log2)” value is -0.0778 under setting [7]; 0.0123 under setting [8]; -0.0381 under setting [9]; 0.0285 under setting [10]; -0.441 (active) under setting [11]; 0.0312 under setting [12].
Regarding `Cn1c(CNc2ccc(C(=N)N)cc2)nc2cc(C(=O)N(CCC(=O)O)c3ccccn3)ccc21`, the “cell viability (log2)” value was 0.00826 under setting [1]; 0.00201 under setting [2]; 0.0563 under setting [3]; 0.0276 under setting [4]; 0.0456 under setting [5]; 0.123 under setting [6]. In addition, the “cell viability (log2)” value by setting is: under setting [7], -0.0294; under setting [8], 0.0652; under setting [9], 0.0628; under setting [10], 0.0736; under setting [11], 0.0838; under setting [12], 0.0437.
Regarding `CCN(CC)S(=O)(=O)c1ccc(C(=O)N(CCC(=O)OC)c2ccccn2)cc1`, the “cell viability (log2)” value is 0.0834 under setting [13], 0.147 under setting [14], 0.162 under setting [15] and 0.127 under setting [16].
For `NCCCCCN`, in that order: 0.0699, 0.0406, 0.114 and 0.103.
For `Cc1coc2ccccc2c1=O`, the “cell viability (log2)” value under setting [13] was 0.143, the “cell viability (log2)” value under setting [14] is 0.1, the “cell viability (log2)” value under setting [15] was 0.138 and the “cell viability (log2)” value under setting [16] was 0.165.
For `CC1=CC(=O)CC(C)(C)[C@@]1(O)/C=C/C(C)=C\C(=O)O`, in that order: 0.103, 0.084, 0.143 and 0.165.
For `CC(=O)O[C@@H]1CC2C(C)(C)CCC(=O)[C@]2(C)C2CC[C@@]3(C)[C@H](c4ccoc4)OC(=O)C4OC43[C@@]21C` (some centres undefined), in that order: 0.0305, 0.0828, 0.127 and 0.0866.
For `O=C(NC(C(=O)N1CCCCC1)=C1CCCCC1)c1ccccc1`, in that order: 0.107, 0.0798, 0.0724 and 0.127.
Regarding `COC(=O)C1=C(C)N=c2s/c(=C/c3ccc(OC)cc3OC)c(=O)n2C1c1cccs1` (centres undefined), the “cell viability (log2)” value reads like this: under setting [13], 0.0522; under setting [14], 0.13; under setting [15], 0.0666; under setting [16], 0.065.
For `CCCCCCCCCCCC1=C(O)C(=O)C=C(O)C1=O`, in that order: 0.161, 0.0381, 0.097 and 0.0519.
Consider `CCCCCCCCc1ccc(CCC(N)(CO)CO)cc1`, for which the “cell viability (log2)” value reads like this: under setting [1], 0.0814; under setting [2], 0.0528; under setting [3], 0.0332; under setting [4], -0.0148; under setting [5], 0.0328; under setting [6], 0.0341. The “cell viability (log2)” value reads like this: under setting [7], 0.00825; under setting [8], 0.0473; under setting [9], -0.0193; under setting [10], 0.0563; under setting [11], -0.341 (active); under setting [12], -0.161 (active).
Regarding `CC(=O)O[C@H]1C[C@@H](OC(C)=O)C(C)(C)C2CC(=O)[C@]3(C)C(CC[C@@]4(C)[C@H](c5ccoc5)OC(=O)[C@H]5O[C@]543)[C@]21C` (some centres undefined), the “cell viability (log2)” value is 0.116 under setting [13], 0.174 under setting [14], 0.177 under setting [15] and 0.123 under setting [16].
For the compound `CCCCCCCCCCC[C@@H](C[C@@H]1OC(=O)[C@H]1CCCCCC)OC(=O)[C@H](CC(C)C)NC=O`, the “cell viability (log2)” value is 0.0583 under setting [1]; 0.00452 under setting [2]; -0.0226 under setting [13]; 0.0354 under setting [14]; 0.0475 under setting [3]; 0.11 under setting [4]. Moreover, the “cell viability (log2)” value runs as follows: under setting [5], -0.01; under setting [6], 0.0194; under setting [15], -0.116 (active); under setting [16], 0.178; under setting [7], -0.0124; under setting [8], 0.136. The “cell viability (log2)” value reads like this: under setting [9], -0.103; under setting [10], -0.0203; under setting [11], -0.119; under setting [12], -0.0365.
Turning to `COC(=O)C[C@H]1C(C)(C)C2(Cl)O[C@@]34CC2C(=O)[C@]1(C)C3CC[C@]1(C)C4=CC(=O)O[C@H]1c1ccoc1` (some centres undefined), the “cell viability (log2)” value is 0.0526 under setting [13], 0.0775 under setting [14], 0.126 under setting [15] and 0.163 under setting [16].
On to `C=C1C(=O)O[C@@H]2C[C@@]3(C)CCC[C@H](C)C3=C[C@H]12`, for which the “cell viability (log2)” value (0.025 µM, library screen: screen2, EWS-FLI1 expression: high (no doxycycline)) is 0.148; the “cell viability (log2)” value (0.025 µM, library screen: screen2, EWS-FLI1 expression: low (doxycycline-induced shRNA knockdown)) was 0.0581; the “cell viability (log2)” value under setting [13] is 0.0724; the “cell viability (log2)” value under setting [14] is -0.00207; the “cell viability (log2)” value (0.25 µM, library screen: screen2, EWS-FLI1 expression: high (no doxycycline)) was 0.177; the “cell viability (log2)” value (0.25 µM, library screen: screen2, EWS-FLI1 expression: low (doxycycline-induced shRNA knockdown)) was 0.0288. The “cell viability (log2)” value is 0.152 under setting [15]; 0.0584 under setting [16]; 0.0901 (2.5 µM, library screen: screen2, EWS-FLI1 expression: high (no doxycycline)); 0.000642 (2.5 µM, library screen: screen2, EWS-FLI1 expression: low (doxycycline-induced shRNA knockdown)); -0.0554 (25 µM, library screen: screen2, EWS-FLI1 expression: high (no doxycycline)); -0.102 (25 µM, library screen: screen2, EWS-FLI1 expression: low (doxycycline-induced shRNA knockdown)).
